# According to PubChem BioAssay AID652070 (Broad Institute, 2013):
# Records with an inconclusive call do not appear. The source made the active and inactive calls. The rule behind the calls is not given here.
# Test: apoptosis induction over several timepoints – cell-based, HT29 HRAS, caspase 3/7 luminescence, multiple timepoints, dry powder, mechanism study for HRAS target identification (AID 652070)
# Details: HT29 HRAS cells; max activity: measured here: third timepoint caspase 3/7, at 0.068 µM, stronger effect = higher value unless noted; series mostly up to 35 µM; caspase 3/7 activation: at the top concentration
Structure (SMILES),max activity,caspase 3/7 activation
Cc1onc(C(=O)N2CCN(C(c3ccc(Cl)cc3)c3ccc(OCCOCCOCCNC(=O)OC(C)(C)C)cc3)CC2)c1[N+](=O)[O-] (configuration not stated),"22.2% [measured here: third timepoint caspase 3/7, at 0.0001 µM, stronger effect = higher value]",19% (inactive)
CO[C@H]1C[C@@H]2CC[C@@H](C)[C@@](O)(O2)C(=O)C(=O)N2CCCC[C@H]2C(=O)O[C@H]([C@H](C)C[C@@H]2CC[C@@H](O)[C@H](OC)C2)CC(=O)[C@H](C)/C=C(\C)[C@@H](O)[C@@H](OC)C(=O)[C@H](C)C[C@H](C)/C=C/C=C/C=C/1C,"31.1% [measured here: third timepoint caspase 3/7, at 35 µM, stronger effect = higher value]",6.78% (inactive)
Cc1onc(C(=O)N2CCN(C(c3ccc(Cl)cc3)c3ccc(Cl)cc3)CC2)c1[N+](=O)[O-],"13.3% [measured here: third timepoint caspase 3/7, at 0.0001 µM, stronger effect = higher value]",21% (inactive)
CCC(=O)N(c1ccc(OC)c(Cl)c1)C(C(=O)NCCc1ccccc1)c1cccs1 (configuration not stated),17.8%,26% (inactive)
O=C(NCCOCCOCCOc1ccc(N(C(=O)CCl)C(C(=O)NCCc2ccccc2)c2cccs2)cc1Cl)c1ccc(COC2C#CCCCCC2)cc1 (configuration not stated),24.4%,25.4% (inactive)
COc1ccc(N(C(=O)CCl)C(C(=O)NCCc2ccccc2)c2cccs2)cc1Cl (configuration not stated),"22.2% [measured here: third timepoint caspase 3/7, at 8 µM, stronger effect = higher value]",-32.2% (inactive)
